Results from paper PMC7862700, “An all-to-all approach to the identification of sequence-specific readers for epigenetic DNA modifications on cytosine”.

How the values were obtained:
Assay in all cases: DAPPL (digital affinity profiling via proximity ligation, sequencing); 10 mM Tris-HCl pH 7.5, 50 mM NaCl, 1 mM DTT, 4% glycerol, room temperature, 30 min; GST-TFs on glutathione beads, 16-mer random dsDNA library, 0.1% formaldehyde crosslink after washing; high values mean tight binding
FLI1 = target: T1, FLI1 (Homo sapiens, UniProt Q01543 1-452); conditions: protein: recombinant; tags: N-terminal GST; dsDNA, one strand shown
T1 sequence: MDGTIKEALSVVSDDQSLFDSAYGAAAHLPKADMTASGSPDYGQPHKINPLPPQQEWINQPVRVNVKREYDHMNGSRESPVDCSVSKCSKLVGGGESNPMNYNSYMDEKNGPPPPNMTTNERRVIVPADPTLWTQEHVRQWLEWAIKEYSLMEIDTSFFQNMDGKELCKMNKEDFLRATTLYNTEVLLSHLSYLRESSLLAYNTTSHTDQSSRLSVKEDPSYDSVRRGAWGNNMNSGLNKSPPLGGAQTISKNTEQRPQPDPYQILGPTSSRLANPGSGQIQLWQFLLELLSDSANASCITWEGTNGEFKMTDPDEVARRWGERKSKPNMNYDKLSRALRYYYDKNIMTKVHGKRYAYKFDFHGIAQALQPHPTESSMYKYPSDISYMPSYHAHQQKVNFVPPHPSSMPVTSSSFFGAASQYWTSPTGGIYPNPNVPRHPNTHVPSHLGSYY
Summary of the method: (§1)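 A tag-only sample was pooled with DNA-barcoded human transcription factors that had been expressed in yeast as GST fusions and captured on glutathione beads. The pools were incubated for 30 min at room temperature with 200 nmole of a random double-stranded 16-mer DNA library in Tris/NaCl/DTT/glycerol buffer, then washed, crosslinked with 0.1% formaldehyde, proximity-ligated (BsaI/T4 ligase, 1 h, 37 °C), PCR-amplified and sequenced on an Illumina NextSeq500. Binding signal is each hexamer's read frequency for a factor divided by its frequency for the tag-only sample.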

ELK1 = target: T2, ELK1 (Homo sapiens, UniProt P19419 1-428); conditions: protein: recombinant; tags: N-terminal GST; dsDNA, one strand shown
T2 sequence: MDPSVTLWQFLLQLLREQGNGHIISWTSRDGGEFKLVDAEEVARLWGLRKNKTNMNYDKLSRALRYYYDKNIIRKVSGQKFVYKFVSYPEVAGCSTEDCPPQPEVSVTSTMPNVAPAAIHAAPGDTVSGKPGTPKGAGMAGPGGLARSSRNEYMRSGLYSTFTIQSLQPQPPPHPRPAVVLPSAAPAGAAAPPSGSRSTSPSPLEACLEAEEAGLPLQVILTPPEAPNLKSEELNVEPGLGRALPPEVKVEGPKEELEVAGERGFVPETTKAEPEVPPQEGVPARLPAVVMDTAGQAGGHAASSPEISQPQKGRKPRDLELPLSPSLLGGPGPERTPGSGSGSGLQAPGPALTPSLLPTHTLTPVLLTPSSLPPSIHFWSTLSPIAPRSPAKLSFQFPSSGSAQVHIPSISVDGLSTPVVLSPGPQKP
Summary of the method: as §1

GABPA = target: T3, GABPA (Homo sapiens, UniProt Q06546 1-454); conditions: protein: recombinant; tags: N-terminal GST; dsDNA, one strand shown
T3 sequence: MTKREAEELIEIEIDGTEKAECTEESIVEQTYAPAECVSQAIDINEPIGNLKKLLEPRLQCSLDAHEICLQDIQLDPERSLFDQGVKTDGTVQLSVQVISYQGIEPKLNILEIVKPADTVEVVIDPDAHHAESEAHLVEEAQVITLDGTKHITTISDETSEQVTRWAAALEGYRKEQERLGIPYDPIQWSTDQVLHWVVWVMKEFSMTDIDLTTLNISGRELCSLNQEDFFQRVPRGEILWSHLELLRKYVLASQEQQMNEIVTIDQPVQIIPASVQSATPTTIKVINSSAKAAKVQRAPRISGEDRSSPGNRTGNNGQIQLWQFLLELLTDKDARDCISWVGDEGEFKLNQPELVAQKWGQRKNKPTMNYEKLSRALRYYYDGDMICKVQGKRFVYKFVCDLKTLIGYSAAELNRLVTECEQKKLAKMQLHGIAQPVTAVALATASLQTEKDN
Summary of the method: as §1

ERG = target: T4, ERG (Homo sapiens, UniProt P11308 1-479); conditions: protein: recombinant; tags: N-terminal GST; dsDNA, one strand shown
T4 sequence: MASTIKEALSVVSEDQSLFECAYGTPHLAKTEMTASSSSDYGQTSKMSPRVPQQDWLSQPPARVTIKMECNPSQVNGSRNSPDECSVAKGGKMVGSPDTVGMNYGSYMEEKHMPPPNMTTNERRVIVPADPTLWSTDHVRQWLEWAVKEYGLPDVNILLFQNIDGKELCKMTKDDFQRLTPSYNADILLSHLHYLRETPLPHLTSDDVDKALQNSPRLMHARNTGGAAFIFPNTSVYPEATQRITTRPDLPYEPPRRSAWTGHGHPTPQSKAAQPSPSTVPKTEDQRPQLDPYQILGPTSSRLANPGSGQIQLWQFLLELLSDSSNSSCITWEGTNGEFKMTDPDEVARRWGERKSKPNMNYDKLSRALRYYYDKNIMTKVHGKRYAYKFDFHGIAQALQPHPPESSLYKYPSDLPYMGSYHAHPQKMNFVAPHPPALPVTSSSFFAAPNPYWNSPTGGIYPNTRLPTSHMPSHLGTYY
Summary of the method: as §1

ELF1 = ELF1 (Homo sapiens, UniProt P32519 1-619); conditions: protein: recombinant; tags: N-terminal GST; dsDNA, one strand shown
ELF1, sequence (P32519 whole entry): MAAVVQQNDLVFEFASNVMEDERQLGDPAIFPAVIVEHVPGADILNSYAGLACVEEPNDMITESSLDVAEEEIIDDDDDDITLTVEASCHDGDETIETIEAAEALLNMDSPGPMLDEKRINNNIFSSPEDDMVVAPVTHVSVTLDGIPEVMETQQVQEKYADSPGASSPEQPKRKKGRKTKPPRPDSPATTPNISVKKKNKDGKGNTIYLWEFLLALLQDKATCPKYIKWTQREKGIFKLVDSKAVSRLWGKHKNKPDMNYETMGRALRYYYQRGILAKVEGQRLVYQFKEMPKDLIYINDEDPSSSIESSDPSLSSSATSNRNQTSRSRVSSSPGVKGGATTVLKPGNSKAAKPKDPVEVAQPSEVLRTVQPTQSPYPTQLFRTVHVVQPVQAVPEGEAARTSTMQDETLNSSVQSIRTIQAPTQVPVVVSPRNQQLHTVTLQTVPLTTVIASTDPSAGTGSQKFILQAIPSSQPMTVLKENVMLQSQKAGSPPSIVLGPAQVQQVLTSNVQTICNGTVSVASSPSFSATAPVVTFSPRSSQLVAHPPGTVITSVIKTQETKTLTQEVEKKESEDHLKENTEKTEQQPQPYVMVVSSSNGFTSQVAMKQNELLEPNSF
Summary of the method: as §1

EHF = target: T5, EHF (Homo sapiens, UniProt Q9NZC4 1-300); conditions: protein: recombinant; tags: N-terminal GST; dsDNA, one strand shown
T5 sequence: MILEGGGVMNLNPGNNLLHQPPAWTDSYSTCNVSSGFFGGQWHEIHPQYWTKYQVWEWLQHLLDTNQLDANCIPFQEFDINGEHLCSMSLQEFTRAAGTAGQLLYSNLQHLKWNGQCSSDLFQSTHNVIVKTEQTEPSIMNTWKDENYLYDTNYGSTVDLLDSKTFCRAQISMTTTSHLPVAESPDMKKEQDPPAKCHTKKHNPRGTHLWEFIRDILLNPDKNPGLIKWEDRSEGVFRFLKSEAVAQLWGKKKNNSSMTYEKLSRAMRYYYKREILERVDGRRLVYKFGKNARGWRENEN
Summary of the method: as §1

SPI1 = SPI1 (Homo sapiens, UniProt P17947 1-270); conditions: protein: recombinant; tags: N-terminal GST; dsDNA, one strand shown
Summary of the method: as §1

SPIB = SPIB (Homo sapiens, UniProt Q01892 1-262); conditions: protein: recombinant; tags: N-terminal GST; dsDNA, one strand shown
SPIB, sequence (Q01892 whole entry): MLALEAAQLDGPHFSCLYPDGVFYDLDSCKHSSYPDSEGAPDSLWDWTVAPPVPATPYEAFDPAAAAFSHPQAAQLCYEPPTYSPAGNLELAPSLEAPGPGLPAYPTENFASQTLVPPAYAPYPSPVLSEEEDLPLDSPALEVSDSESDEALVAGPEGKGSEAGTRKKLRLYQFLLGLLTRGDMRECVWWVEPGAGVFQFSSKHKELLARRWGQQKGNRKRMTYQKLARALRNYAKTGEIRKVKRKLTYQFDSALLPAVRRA
Summary of the method: as §1

ELK3 = target: T6, ELK3 (Homo sapiens, UniProt P41970 1-407); conditions: protein: recombinant; tags: N-terminal GST; dsDNA, one strand shown
T6 sequence: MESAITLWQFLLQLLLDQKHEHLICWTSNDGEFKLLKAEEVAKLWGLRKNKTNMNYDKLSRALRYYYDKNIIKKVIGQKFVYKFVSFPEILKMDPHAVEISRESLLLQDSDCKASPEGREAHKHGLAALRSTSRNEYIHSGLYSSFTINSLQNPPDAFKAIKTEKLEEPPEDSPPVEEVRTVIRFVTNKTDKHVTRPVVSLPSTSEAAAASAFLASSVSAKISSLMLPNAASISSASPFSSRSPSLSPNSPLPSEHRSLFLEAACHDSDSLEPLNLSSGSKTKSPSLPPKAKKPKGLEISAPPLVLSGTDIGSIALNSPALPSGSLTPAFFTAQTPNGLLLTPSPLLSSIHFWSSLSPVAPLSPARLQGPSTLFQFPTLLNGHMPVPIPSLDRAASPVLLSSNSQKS
Summary of the method: as §1

FEV = target: T7, FEV (Homo sapiens, UniProt Q99581 1-238); conditions: protein: recombinant; tags: N-terminal GST; dsDNA, one strand shown
T7 sequence: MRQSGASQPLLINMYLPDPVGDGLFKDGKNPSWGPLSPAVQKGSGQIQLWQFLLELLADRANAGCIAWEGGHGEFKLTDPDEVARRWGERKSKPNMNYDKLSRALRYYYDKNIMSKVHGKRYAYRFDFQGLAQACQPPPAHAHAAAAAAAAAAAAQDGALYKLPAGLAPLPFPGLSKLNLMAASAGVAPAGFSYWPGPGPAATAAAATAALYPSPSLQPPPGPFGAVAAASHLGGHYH
Summary of the method: as §1

ETV5 = ETV5 (Homo sapiens, UniProt P41161 1-510); conditions: protein: recombinant; tags: N-terminal GST; dsDNA, one strand shown
ETV5, sequence (P41161 whole entry): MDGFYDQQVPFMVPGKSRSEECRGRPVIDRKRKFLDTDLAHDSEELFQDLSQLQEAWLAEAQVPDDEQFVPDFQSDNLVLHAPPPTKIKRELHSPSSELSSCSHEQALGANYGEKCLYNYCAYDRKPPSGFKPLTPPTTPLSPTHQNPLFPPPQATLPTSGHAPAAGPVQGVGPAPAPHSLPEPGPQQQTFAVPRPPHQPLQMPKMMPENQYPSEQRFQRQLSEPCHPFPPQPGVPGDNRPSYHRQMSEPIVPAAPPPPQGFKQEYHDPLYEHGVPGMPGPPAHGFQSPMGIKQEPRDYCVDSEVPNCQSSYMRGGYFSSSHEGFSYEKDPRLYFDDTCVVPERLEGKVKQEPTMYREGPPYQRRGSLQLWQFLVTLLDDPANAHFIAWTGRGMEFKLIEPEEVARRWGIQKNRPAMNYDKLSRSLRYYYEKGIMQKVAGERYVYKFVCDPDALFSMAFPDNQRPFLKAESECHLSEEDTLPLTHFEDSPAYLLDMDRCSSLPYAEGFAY
Summary of the method: as §1

HSF1 = HSF1 (Homo sapiens, UniProt Q00613 1-529); conditions: protein: recombinant; tags: N-terminal GST; chain copies: 3; dsDNA, one strand shown
HSF1, sequence (Q00613 whole entry): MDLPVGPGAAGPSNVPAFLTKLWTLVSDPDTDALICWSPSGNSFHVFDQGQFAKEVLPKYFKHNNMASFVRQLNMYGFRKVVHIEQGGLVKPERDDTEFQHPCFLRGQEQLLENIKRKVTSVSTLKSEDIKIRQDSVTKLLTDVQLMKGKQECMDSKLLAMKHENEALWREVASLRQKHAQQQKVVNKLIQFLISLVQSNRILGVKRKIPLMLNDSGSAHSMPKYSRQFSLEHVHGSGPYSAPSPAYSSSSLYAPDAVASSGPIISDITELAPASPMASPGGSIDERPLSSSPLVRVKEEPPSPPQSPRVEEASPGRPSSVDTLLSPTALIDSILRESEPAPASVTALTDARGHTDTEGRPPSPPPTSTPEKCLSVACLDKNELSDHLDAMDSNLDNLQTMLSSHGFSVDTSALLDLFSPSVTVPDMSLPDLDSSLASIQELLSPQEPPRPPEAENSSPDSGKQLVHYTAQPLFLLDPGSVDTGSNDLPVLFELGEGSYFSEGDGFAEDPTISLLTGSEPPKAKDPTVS
Summary of the method: as §1

SPIC = target: T8, SPIC (Homo sapiens, UniProt Q8N5J4 1-248); conditions: protein: recombinant; tags: N-terminal GST; dsDNA, one strand shown
T8 sequence: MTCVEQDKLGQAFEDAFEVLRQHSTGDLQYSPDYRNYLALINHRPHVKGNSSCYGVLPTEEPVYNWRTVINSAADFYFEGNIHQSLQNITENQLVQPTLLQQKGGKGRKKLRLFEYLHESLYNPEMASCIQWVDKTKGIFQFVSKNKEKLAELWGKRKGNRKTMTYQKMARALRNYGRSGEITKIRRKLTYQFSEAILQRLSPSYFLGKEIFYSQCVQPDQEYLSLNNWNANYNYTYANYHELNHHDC
Summary of the method: as §1

ELF4 = ELF4 (Homo sapiens, UniProt Q99607 1-663); conditions: protein: recombinant; tags: N-terminal GST; dsDNA, one strand shown
ELF4, sequence (Q99607 whole entry): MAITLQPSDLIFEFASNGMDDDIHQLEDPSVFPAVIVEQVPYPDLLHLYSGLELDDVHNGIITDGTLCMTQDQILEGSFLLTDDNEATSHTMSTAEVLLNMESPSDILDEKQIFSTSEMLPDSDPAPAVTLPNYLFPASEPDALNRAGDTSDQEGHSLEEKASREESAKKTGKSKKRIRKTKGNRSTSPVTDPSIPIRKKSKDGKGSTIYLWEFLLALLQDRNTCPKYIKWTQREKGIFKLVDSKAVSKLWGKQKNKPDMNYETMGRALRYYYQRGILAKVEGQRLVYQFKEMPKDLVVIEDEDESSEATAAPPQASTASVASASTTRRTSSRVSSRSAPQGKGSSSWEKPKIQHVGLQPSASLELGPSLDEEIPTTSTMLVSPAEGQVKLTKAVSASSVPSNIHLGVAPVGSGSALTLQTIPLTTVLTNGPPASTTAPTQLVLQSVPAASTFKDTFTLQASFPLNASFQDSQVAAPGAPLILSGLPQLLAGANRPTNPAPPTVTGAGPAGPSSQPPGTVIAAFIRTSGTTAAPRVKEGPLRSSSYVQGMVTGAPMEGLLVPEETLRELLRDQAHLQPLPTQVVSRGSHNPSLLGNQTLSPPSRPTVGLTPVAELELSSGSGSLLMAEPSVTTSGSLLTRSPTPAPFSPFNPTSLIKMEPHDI
Summary of the method: as §1

ELK4 = target: T9, ELK4 (Homo sapiens, UniProt P28324-2 1-405); conditions: protein: recombinant; tags: N-terminal GST; dsDNA, one strand shown
T9 sequence: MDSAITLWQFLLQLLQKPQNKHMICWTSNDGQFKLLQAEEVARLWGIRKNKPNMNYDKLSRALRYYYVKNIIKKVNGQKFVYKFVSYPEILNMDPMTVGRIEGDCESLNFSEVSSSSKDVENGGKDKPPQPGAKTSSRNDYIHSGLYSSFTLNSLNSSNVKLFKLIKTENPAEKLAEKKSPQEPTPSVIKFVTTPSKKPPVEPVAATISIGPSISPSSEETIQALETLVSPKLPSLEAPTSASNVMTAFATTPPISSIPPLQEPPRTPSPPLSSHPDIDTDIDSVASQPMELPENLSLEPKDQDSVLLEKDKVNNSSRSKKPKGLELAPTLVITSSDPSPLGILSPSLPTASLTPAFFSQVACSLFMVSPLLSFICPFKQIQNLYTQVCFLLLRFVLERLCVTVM
Summary of the method: as §1

ETV2 = target: T10, ETV2 (Homo sapiens, UniProt O00321 1-342); conditions: protein: recombinant; tags: N-terminal GST; dsDNA, one strand shown
T10 sequence: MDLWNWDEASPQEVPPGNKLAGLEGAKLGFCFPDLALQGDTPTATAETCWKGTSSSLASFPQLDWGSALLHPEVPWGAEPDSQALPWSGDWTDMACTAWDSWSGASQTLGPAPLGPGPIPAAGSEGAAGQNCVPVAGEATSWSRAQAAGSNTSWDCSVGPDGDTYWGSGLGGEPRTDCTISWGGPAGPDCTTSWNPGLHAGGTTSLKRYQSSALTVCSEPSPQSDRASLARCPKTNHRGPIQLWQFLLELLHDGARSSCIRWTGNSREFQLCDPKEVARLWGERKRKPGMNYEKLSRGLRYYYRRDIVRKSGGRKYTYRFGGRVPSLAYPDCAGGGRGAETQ
Summary of the method: as §1

ELF3 = target: T11, ELF3 (Homo sapiens, UniProt P78545 1-371); conditions: protein: recombinant; tags: N-terminal GST; dsDNA, one strand shown
T11 sequence: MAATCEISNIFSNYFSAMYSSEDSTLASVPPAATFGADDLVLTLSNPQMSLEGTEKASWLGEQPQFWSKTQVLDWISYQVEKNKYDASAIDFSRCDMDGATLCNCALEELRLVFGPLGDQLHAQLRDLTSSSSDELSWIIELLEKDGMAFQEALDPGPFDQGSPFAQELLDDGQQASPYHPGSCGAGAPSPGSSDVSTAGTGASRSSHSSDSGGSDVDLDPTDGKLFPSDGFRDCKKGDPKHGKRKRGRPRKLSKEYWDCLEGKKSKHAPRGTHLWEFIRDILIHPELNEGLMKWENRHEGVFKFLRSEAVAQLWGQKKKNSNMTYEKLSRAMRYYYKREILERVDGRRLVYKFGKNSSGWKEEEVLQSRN
Summary of the method: as §1

CRX = CRX (Homo sapiens, UniProt O43186 1-299); conditions: protein: recombinant; tags: N-terminal GST; dsDNA, one strand shown
CRX, sequence (O43186 whole entry): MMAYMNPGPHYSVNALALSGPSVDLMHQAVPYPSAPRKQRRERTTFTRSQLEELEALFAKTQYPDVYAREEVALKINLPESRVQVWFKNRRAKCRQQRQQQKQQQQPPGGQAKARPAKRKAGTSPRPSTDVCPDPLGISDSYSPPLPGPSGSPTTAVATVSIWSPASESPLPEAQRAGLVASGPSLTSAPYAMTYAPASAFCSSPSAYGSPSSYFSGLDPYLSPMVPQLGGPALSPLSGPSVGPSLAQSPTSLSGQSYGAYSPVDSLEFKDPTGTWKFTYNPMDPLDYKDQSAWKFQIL
Summary of the method: as §1

ETV1 = ETV1 (Homo sapiens, UniProt P50549 1-477); conditions: protein: recombinant; tags: N-terminal GST; dsDNA, one strand shown
ETV1, sequence (P50549 whole entry): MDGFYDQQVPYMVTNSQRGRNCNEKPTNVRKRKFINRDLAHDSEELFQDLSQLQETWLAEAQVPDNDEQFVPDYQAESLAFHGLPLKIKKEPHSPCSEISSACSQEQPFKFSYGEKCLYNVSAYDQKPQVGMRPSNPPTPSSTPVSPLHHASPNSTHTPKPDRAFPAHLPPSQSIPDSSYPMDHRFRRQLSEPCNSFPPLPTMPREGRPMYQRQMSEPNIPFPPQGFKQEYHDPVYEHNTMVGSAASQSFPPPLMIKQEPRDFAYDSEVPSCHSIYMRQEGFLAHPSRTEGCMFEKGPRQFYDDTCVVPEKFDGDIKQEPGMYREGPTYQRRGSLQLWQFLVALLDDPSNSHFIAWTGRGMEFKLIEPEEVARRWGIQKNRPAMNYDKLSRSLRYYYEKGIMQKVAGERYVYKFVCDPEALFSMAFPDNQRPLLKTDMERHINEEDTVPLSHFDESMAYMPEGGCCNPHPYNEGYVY
Summary of the method: as §1

TTATAG
binding signal (FLI1): 1.13 fold enrichment (6-mer frequency, TF over GST control)
binding signal (ELK1): 1.09 fold enrichment (6-mer frequency, TF over GST control)
binding signal (GABPA): 1.22 fold enrichment (6-mer frequency, TF over GST control)
binding signal (ERG): 1.04 fold enrichment (6-mer frequency, TF over GST control)
binding signal (ELF1): 1.2 fold enrichment (6-mer frequency, TF over GST control)
binding signal (EHF): 1.25 fold enrichment (6-mer frequency, TF over GST control)
binding signal (SPI1): 1.2 fold enrichment (6-mer frequency, TF over GST control)
binding signal (SPIB): 1.2 fold enrichment (6-mer frequency, TF over GST control)
binding signal (ELK3): 1.03 fold enrichment (6-mer frequency, TF over GST control)
binding signal (FEV): 1.17 fold enrichment (6-mer frequency, TF over GST control)
binding signal (ETV5): 1.29 fold enrichment (6-mer frequency, TF over GST control)
binding signal (HSF1): 1.8 fold enrichment (6-mer frequency, TF over GST control)
binding signal (SPIC): 1.38 fold enrichment (6-mer frequency, TF over GST control)
binding signal (ELF4): 1.13 fold enrichment (6-mer frequency, TF over GST control)
binding signal (ELK4): 1.24 fold enrichment (6-mer frequency, TF over GST control)
binding signal (ETV2): 1.07 fold enrichment (6-mer frequency, TF over GST control)
binding signal (ELF3): 1.27 fold enrichment (6-mer frequency, TF over GST control)
binding signal (CRX): 2.46 fold enrichment (6-mer frequency, TF over GST control)
binding signal (ETV1): 1.18 fold enrichment (6-mer frequency, TF over GST control)
